Assay results: the supplement of paper PMC12645437, “Orthogonal IMiD-Degron Pairs Induce Selective Protein Degradation in Cells” (ACS Chemical Biology, 2025)
Whole data set: some 8,300 sequences, median “log2 fold change of degron read counts, EGFP-low vs EGFP+ sorted cells (limma voom), compound-induced degradation” near -1.1, cut for the highest 2% near 3.2. The list comes from a sample in which the highest values are over-represented; it also holds similar and randomly drawn sequences.

T1: CRBN, Q96SW2
T1 chain: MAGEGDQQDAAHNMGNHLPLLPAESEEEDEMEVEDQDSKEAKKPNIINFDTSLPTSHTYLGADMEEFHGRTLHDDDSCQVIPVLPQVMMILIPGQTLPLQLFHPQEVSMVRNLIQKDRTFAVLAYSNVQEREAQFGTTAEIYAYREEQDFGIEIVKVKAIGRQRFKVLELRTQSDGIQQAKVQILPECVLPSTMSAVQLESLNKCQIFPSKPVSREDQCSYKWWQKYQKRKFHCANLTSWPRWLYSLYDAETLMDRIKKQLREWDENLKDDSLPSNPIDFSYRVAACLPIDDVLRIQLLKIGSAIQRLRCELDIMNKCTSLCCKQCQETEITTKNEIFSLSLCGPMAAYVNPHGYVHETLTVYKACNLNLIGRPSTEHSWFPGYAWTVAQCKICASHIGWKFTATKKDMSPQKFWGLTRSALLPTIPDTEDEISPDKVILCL


Target: T1, CRBN, Q96SW2
Test: log2 fold change of degron read counts, EGFP-low vs EGFP+ sorted cells (limma voom), compound-induced degradation; higher = more compound-induced degradation of the degron-EGFP fusion; degrons are variants of IKZF1/3 zinc finger 2; compound dose not given here
Conditions: Jurkat, 18 h
Description: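 Pooled library of 8380 IKZF3 ZF2 degron mutants (positions 146-167 varied within the IKZF3 130-189 degron; only the varied core is printed, flanks not printed) fused to EGFP with IRES-mCherry, lentivirally expressed in Jurkat cells. mCherry+ cells were treated with one IMiD compound for 18 h (dose not stated) and FACS-sorted into EGFP-low and EGFP+ populations. Degron sequences were counted by NGS, and log2FC (EGFP-low vs EGFP+) was estimated by limma voom over 3 biological replicates.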

[1] = compound: compound 19 (5-tert-butyl-thalidomide)
[2] = compound: compound 22 (5-morpholino-thalidomide)
[3] = compound: compound 33 (diphenyl IMiD analogue)
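Further: pooled lentiviral library of zinc finger degron-EGFP fusions in mCherry-positive Jurkat cells, FACS-sorted after compound exposure, with degron abundance counted by next-generation sequencing.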

Row | Sequence | log2 fold change of degron read counts [1] | log2 fold change of degron read counts [2] | log2 fold change of degron read counts [3] | log2 fold change of degron read counts (compound: thalidomide)
1 | LTCEICGFWCTQKGNLLRHIKL [46L_47T_49E_50I_52G_53F_54W_55C_67L_, Q9UKT9] | -0.648 | -0.501 | 0.784 | 0.539
2 | FDCDICGAAFTQKGNLLRHIKL [46F_47D_49D_50I_52G_53A_54A_55F_67L_, Q9UKT9] | 0.561 | -1.32 | -1.46 | -0.827
3 | FRCEICGHVFTQKGNLLRHIKL [46F_47R_49E_50I_52G_53H_54V_55F_67L_, Q9UKT9] | -2.92 | -3.64 | -1.71 | -2.21
4 | FMCNVCGAAFTQKGNLLRHIKL [46F_47M_49N_50V_52G_53A_54A_55F_67L_, Q9UKT9] | -1.07 | -0.0279 | 2 | 0.272
5 | FTCEVCGAGFTQKGNLLRHIKL [46F_47T_49E_50V_52G_53A_54G_55F_67L_, Q9UKT9] | 2.39 | 2.34 | 2.42 | 2.32
6 | FNCDVCGAFFTQKGNLLRHIKL [46F_47N_49D_50V_52G_53A_54F_55F_67L_, Q9UKT9] | -1.57 | -2.42 | -1.91 | -2.42
7 | LDCNQCGFCCTQKGNLLRHIKL [46L_47D_49N_50Q_52G_53F_54C_55C_67L_, Q9UKT9] | -2.36 | -3.41 | -2.85 | -2.58
8 | FTCEICGAWFTQKGNLLRHIKL [46F_47T_49E_50I_52G_53A_54W_55F_67L_, Q9UKT9] | -0.788 | -0.479 | 1.12 | 1.04
9 | FRCSVCGHLFTQKGNLLRHIKL [46F_47R_49S_50V_52G_53H_54L_55F_67L_, Q9UKT9] | -2.53 | -3.16 | -2.34 | -2.39
10 | LYCNQCGFQCTQKGNLLRHIKL [46L_47Y_49N_50Q_52G_53F_54Q_55C_67L_, Q9UKT9] | -1.36 | -0.758 | -1.33 | -2.14
11 | LQCPICGFGCTQKGNLLRHIKL [46L_47Q_49P_50I_52G_53F_54G_55C_67L_, Q9UKT9] | 2.46 | 2.07 | 1.63 | 3.23
12 | LTCPICGFSCTQKGNLLRHIKL [46L_47T_49P_50I_52G_53F_54S_55C_67L_, Q9UKT9] | 2.51 | 3.37 | 2.87 | 3.49
13 | LWCPICGFSCTQKGNLLRHIKL [46L_47W_49P_50I_52G_53F_54S_55C_67L_, Q9UKT9] | 3.31 | 3.57 | 2.84 | 2.33
14 | LYCPICGFECTQKGNLLRHIKL [46L_47Y_49P_50I_52G_53F_54E_55C_67L_, Q9UKT9] | 2.78 | 2.56 | 2.08 | 0.736
15 | LQCPICGFSCTQKGNLLRHIKL [46L_47Q_49P_50I_52G_53F_54S_55C_67L_, Q9UKT9] | 2.67 | 2.76 | 2.41 | 3.53
16 | LQCPICGFWCTQKGNLLRHIKL [46L_47Q_49P_50I_52G_53F_54W_55C_67L_, Q9UKT9] | 0.033 | 0.594 | 1.15 | 2.58
17 | LWCPICGFECTQKGNLLRHIKL [46L_47W_49P_50I_52G_53F_54E_55C_67L_, Q9UKT9] | 2.12 | 2.64 | 2.17 | 0.382
18 | LTCPICGFECTQKGNLLRHIKL [46L_47T_49P_50I_52G_53F_54E_55C_67L_, Q9UKT9] | 0.6 | 1.64 | 1.55 | 2.4
19 | LYCPICGFSCTQKGNLLRHIKL [46L_47Y_49P_50I_52G_53F_54S_55C_67L_, Q9UKT9] | 3.73 | 3.72 | 3.09 | 2.7
